Measured values taken from PubChem BioAssay AID1159580 (chemical genetic matrix, 2015).
About 2,000 (36%) of roughly 5,500 compounds were called active. Not shown: some 18% with an inconclusive outcome. No stated cut-off is given here; in the data, active means normalized growth mostly below about 0.91 (no sharp cut-off); inconclusive means no clear call, values can overlap the other calls; inactive means mostly above about 0.92. This is one part of the list.

Assay: chemical genetic growth profiling, strain panel (AID 1159580);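 further: tested at 20 µM; growth read once vehicle control cultures reached saturation at 30 °C; 1 = growth at the plate median or of vehicle wells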
Settings: growth OD

Measured: normalized growth

Nc1ccn(C2O[C@H](CO)[C@@H](O)[C@@H]2O)c(=O)n1 (stereo partly drawn)
inactive: S. cerevisiae deletion strains, locus YKL009W, strain mrt4, stronger effect = lower value 0.992 | S. cerevisiae deletion strains, locus YKL068W, stronger effect = lower value 0.994 | S. cerevisiae deletion strains, locus YKL085W, strain MDH1 (second series), stronger effect = lower value 1 | S. cerevisiae deletion strains, locus YKL085W, strain MDH1, stronger effect = lower value 1 | S. cerevisiae deletion strains, locus YKL160W, strain elf1, stronger effect = lower value 1.05 | S. cerevisiae deletion strains, locus YKL190W, strain CNB1, stronger effect = lower value 1.01 | S. cerevisiae deletion strains, locus YKR001C, strain vps1, stronger effect = lower value 1.01 | S. cerevisiae deletion strains, locus YKR026C, strain gcn3, stronger effect = lower value 0.999 | S. cerevisiae deletion strains, locus YKR091W, strain srl3, stronger effect = lower value 0.997 | S. cerevisiae deletion strains, locus YLL001W, strain dnm1, stronger effect = lower value 1.07 | S. cerevisiae deletion strains, locus YLL026W, stronger effect = lower value 0.994 | S. cerevisiae deletion strains, locus YLL041C, strain sdh2, stronger effect = lower value 0.981 | S. cerevisiae deletion strains, locus YLR027C, strain aat2, stronger effect = lower value 0.993 | S. cerevisiae deletion strains, locus YLR039C, strain RIC1, stronger effect = lower value 1.03 | S. cerevisiae deletion strains, locus YLR058C, strain SHM2, stronger effect = lower value 1.01 | S. cerevisiae deletion strains, locus YLR102C, strain apc9, stronger effect = lower value 0.977 | S. cerevisiae deletion strains, locus YLR113W, strain HOG1, stronger effect = lower value 1.04 | S. cerevisiae deletion strains, locus YLR221C, strain rsa3, stronger effect = lower value 1.06 | S. cerevisiae deletion strains, locus YLR258W, strain gsy2, stronger effect = lower value 1.02 | S. cerevisiae deletion strains, locus YLR262C, strain YPT6 (second series), stronger effect = lower value 1 | S. cerevisiae deletion strains, locus YLR262C, strain YPT6, stronger effect = lower value 1.01 | S. cerevisiae deletion strains, locus YLR268W, strain sec22, stronger effect = lower value 0.992 | S. cerevisiae deletion strains, locus YLR320W, strain mms22, stronger effect = lower value 1.06 | S. cerevisiae deletion strains, locus YLR330W, strain CHS5, stronger effect = lower value 1.01 | S. cerevisiae deletion strains, locus YLR342W, strain FKS1 (second series), stronger effect = lower value 1.02 | S. cerevisiae deletion strains, locus YLR342W, strain FKS1, stronger effect = lower value 0.994 | S. cerevisiae deletion strains, locus YLR357W, strain rsc2, stronger effect = lower value 0.988 | S. cerevisiae deletion strains, locus YLR370C, strain arc18, stronger effect = lower value 1.01 | S. cerevisiae deletion strains, locus YLR371W, strain rom2, stronger effect = lower value 0.995 | S. cerevisiae deletion strains, locus YLR384C, strain iki3, stronger effect = lower value 1 | S. cerevisiae deletion strains, locus YLR418C, strain cdc73, stronger effect = lower value 0.966 | S. cerevisiae deletion strains, locus YML016C, strain PPZ1, stronger effect = lower value 1.01 | S. cerevisiae deletion strains, locus YML032C, strain rad52, stronger effect = lower value 1.01 | S. cerevisiae deletion strains, locus YML120C, strain ndi1, stronger effect = lower value 1.02 | S. cerevisiae deletion strains, locus YML124C, strain tub3, stronger effect = lower value 0.988 | S. cerevisiae deletion strains, locus YMR058W, strain fet3, stronger effect = lower value 0.997 | S. cerevisiae deletion strains, locus YMR078C, strain ctf18, stronger effect = lower value 0.992 | S. cerevisiae deletion strains, locus YMR125W, strain sto1, stronger effect = lower value 0.996 | S. cerevisiae deletion strains, locus YMR129W, stronger effect = lower value 0.979 | S. cerevisiae deletion strains, locus YMR205C, strain PFK2, stronger effect = lower value 1.04 | S. cerevisiae deletion strains, locus YMR223W, strain ubp8, stronger effect = lower value 0.995 | S. cerevisiae deletion strains, locus YMR231W, strain pep5, stronger effect = lower value 0.989 | S. cerevisiae deletion strains, locus YMR263W, strain SAP30, stronger effect = lower value 1 | S. cerevisiae deletion strains, locus YMR307W, strain GAS1, stronger effect = lower value 1.04 | S. cerevisiae deletion strains, locus YNL067W, strain RPL9B, stronger effect = lower value 1 | S. cerevisiae deletion strains, locus YNL071W, strain lat1, stronger effect = lower value 0.977 | S. cerevisiae deletion strains, locus YNL128W, strain TEP1, stronger effect = lower value 1.02 | S. cerevisiae deletion strains, locus YNL183C, strain NPR1, stronger effect = lower value 0.964 | S. cerevisiae deletion strains, locus YNL209W, strain ssb2, stronger effect = lower value 0.994 | S. cerevisiae deletion strains, locus YNL233W, strain BNI4, stronger effect = lower value 0.991 | S. cerevisiae deletion strains, locus YNL248C, strain rpa49, stronger effect = lower value 0.993 | S. cerevisiae deletion strains, locus YNL250W, strain rad50, stronger effect = lower value 0.994 | S. cerevisiae deletion strains, locus YNL271C, strain bni1, stronger effect = lower value 0.996 | S. cerevisiae deletion strains, locus YNL298W, strain CLA4, stronger effect = lower value 0.998 | S. cerevisiae deletion strains, locus YNL307C, strain MCK1, stronger effect = lower value 0.997 | S. cerevisiae deletion strains, locus YNL322C, strain KRE1 (second series), stronger effect = lower value 1.01 | S. cerevisiae deletion strains, locus YNR049C, strain mso1, stronger effect = lower value 0.989 | S. cerevisiae deletion strains, locus YNR052C, strain pop2, stronger effect = lower value 0.996 | S. cerevisiae deletion strains, locus YOL006C, strain TOP1, stronger effect = lower value 1.05 | S. cerevisiae deletion strains, locus YOL012C, strain htz1 1.42 | S. cerevisiae deletion strains, locus YOL147C, strain pex11, stronger effect = lower value 0.992 | S. cerevisiae deletion strains, locus YOR001W, strain rrp6, stronger effect = lower value 0.933 | S. cerevisiae deletion strains, locus YOR061W, strain CKA2, stronger effect = lower value 1.01 | S. cerevisiae deletion strains, locus YOR069W, strain VPS5, stronger effect = lower value 1.01 | S. cerevisiae deletion strains, locus YOR070C, strain gyp1, stronger effect = lower value 0.993 | S. cerevisiae deletion strains, locus YOR080W, strain dia2, stronger effect = lower value 0.992 | S. cerevisiae deletion strains, locus YOR083W, strain WHI5, stronger effect = lower value 1.06 | S. cerevisiae deletion strains, locus YOR106W, strain vam3, stronger effect = lower value 1.08 | S. cerevisiae deletion strains, locus YOR136W, strain idh2, stronger effect = lower value 1 | S. cerevisiae deletion strains, locus YOR144C, strain elg1, stronger effect = lower value 1 | S. cerevisiae deletion strains, locus YOR184W, strain ser1, stronger effect = lower value 0.997 | S. cerevisiae deletion strains, locus YOR231W, strain MKK1, stronger effect = lower value 1.03 | S. cerevisiae deletion strains, locus YOR265W, strain rbl2, stronger effect = lower value 1 | S. cerevisiae deletion strains, locus YOR270C, strain vph1, stronger effect = lower value 1.05 | S. cerevisiae deletion strains, locus YOR290C, strain snf2, stronger effect = lower value 1.02 | S. cerevisiae deletion strains, locus YOR316C, strain cot1, stronger effect = lower value 0.993 | S. cerevisiae deletion strains, locus YPL051W, strain arl3, stronger effect = lower value 1.04 | S. cerevisiae deletion strains, locus YPL078C, strain atp4, stronger effect = lower value 1.04 | S. cerevisiae deletion strains, locus YPL106C, strain sse1, stronger effect = lower value 1.01 | S. cerevisiae deletion strains, locus YPL240C, strain hsp82, stronger effect = lower value 1.01 | S. cerevisiae deletion strains, locus YPL241C, strain CIN2, stronger effect = lower value 1.01 | S. cerevisiae deletion strains, locus YPL256C, strain CLN2, stronger effect = lower value 1.03 | S. cerevisiae deletion strains, locus YPR119W, strain clb2, stronger effect = lower value 0.986 | S. cerevisiae deletion strains, locus YPR141C, strain kar3, stronger effect = lower value 0.993 | S. cerevisiae deletion strains, locus YPR163C, strain tif3, stronger effect = lower value 1.01 | S. cerevisiae deletion strains, locus YPR167C, strain met16, stronger effect = lower value 0.995 | S. cerevisiae deletion strains, strain wtn01, stronger effect = lower value 0.993 | S. cerevisiae strains, strain wild type, stronger effect = lower value 1.01
